In the library only some 5.7% were active in any assay of this set; here they are far more common.
KB-3-1 cytotox = KB-3-1 parental cell cytotoxicity; KB-3-1 viability, CellTiter-Glo ATP luminescence, 72 h; Potency, µM (top dose mostly 46.1 µM), hits mostly cytotoxic; actives 1.4% (n = 400,000); further: nearly all actives have a fitted effect of over 60% in size
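Using CellTiter-Glo luminescence, growth of non-resistant KB-3-1 adenocarcinoma cells is assessed 72 h after pin-tool compound addition at 37 °C. Normalized responses across the concentration series yield fitted curves.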
PI4K2A block = PI4K2A (human) kinase inhibition | Q9BTU6 | purified PI4K2A, ADP-Glo luminescence, 1 h; stronger effect = lower value | activity change, negative = inhibition, % at 76.9 µM | actives 0.13% (n = 420,000) | AID 1346378; in the data active means activity change below about -50%; inconclusive means mostly about -30% to -49%
Target sequence (Q9BTU6 whole entry, looked up): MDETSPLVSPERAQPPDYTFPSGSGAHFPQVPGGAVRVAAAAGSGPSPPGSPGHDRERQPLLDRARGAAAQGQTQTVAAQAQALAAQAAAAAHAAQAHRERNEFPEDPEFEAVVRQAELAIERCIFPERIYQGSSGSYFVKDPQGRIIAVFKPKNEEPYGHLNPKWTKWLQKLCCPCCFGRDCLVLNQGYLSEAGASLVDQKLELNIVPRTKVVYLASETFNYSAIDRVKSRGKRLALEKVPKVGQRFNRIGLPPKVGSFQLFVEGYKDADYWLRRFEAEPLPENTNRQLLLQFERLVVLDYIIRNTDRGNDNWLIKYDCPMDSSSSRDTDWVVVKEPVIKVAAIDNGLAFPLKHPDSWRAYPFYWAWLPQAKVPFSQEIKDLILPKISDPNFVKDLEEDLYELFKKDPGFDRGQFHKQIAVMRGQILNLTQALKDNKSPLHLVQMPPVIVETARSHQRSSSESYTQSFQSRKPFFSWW
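ADP-Glo luminescence measured ADP generated by PI4K2A enzyme (4 ug/mL before mixing) with 1.2 mM PI substrate (pre-mix) and 300 microM ATP (pre-mix). Tris pH7.5 buffer with MgCl2, Triton X-100; 1 h reaction at ambient temperature.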
Nrf2 inh = blocks Nrf2 signaling; actives 2.1% (n = 360,000); Potency, µM (series often up to 46 µM), most hits filed as inhibitors; AID 504444; A549 ARE-Fluc reporter, luciferase luminescence, 18-24 h; further: nearly all actives have a fitted effect of over 60% in size
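A549 ARE_Fluc cells, 5000/well, 5% FBS OPTI-MEM; compounds in dose-response, 18-24 h at 37 °C/5% CO2; CellTiter-Fluor viability read (Ex 405/Em 525), then BugLite luciferase luminescence = Nrf2 activity.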
KB-V1 MDR tox = kills drug-selected multidrug resistant KB-V1 cells | Potency, µM (highest dose often 46.1 µM), hits mostly cytotoxic | actives 3.4% (n = 400,000) | AID 1347076 | KB-V1 MDR cells viability, CellTiter-Glo, 72 h; further: nearly all actives have a fitted effect of over 60% in size
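Potencies derive from concentration-effect curves fitted to normalized luminescence (CellTiter-Glo) of KB-V1 cells treated for 72 h at 37 degrees C in phenol-red-free DMEM containing 10% FBS.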
Giardia killer = kills Giardia lamblia; Giardia lamblia trophozoite viability; activity change, % at 7.66 µM, hits read low; actives 0.15% (n = 340,000); AID 540267; in the data active means activity change below about -80%; inconclusive means between about -30% and that limit;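 further: parasites exposed to compound for two days anaerobically before the ATP read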
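Giardia trophozoites, 100 cells per well, were exposed to compounds for 48 hrs at 37 deg C under anaerobic conditions; viability was then read as ATP content by bioluminescence after 15-30 min at room temperature.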
A549 viability = A549 cytotoxicity, counter-screen for Nrf2 inhibitors; A549 ARE-Fluc cells, CellTiter-Fluor viability, 18-24 h; Potency, µM (highest dose often 46 µM), usual class: inhibitors; actives 0.16% (n = 390,000); AID 504648
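A549 ARE-Fluc cells in 5% FBS OPTI-MEM, 5000 cells/well, rested 2 h then exposed to compounds in concentration-response for 18-24 h at 37 °C. Viability by CellTiter-Fluor fluorescence (Ex 405/Em 525) after 30 min; luciferase luminescence (BugLite, 15 min, RT) read afterwards.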
Hits are given with their value; – = inactive; ? = inconclusive; · = no result given. Unless noted, the call rests on the fitted dose curve; in most records, active means well fitted curve in the direction sought with a large enough effect; inconclusive means small, poorly fitted or top-dose-only effect, or another doubt; inactive means no such curve, though single readings can be large; an effect the other way counts as inactive or inconclusive.

SMILES	KB-3-1 cytotox	PI4K2A block	Nrf2 inh	KB-V1 MDR tox	Giardia killer	A549 viability
CCN(CC(=O)Nc1ccc2c(c1)OCCO2)CC(=O)Nc1ccccc1C(F)(F)F	–	–	–	12µM	–	–
COc1cccc(C(=O)N(Cc2ccc(N(C)C)cc2)Cc2ccco2)c1	·	–	–	·	·	–
Cc1ccc(C)c(NC(=O)CCCN2C(=O)C(c3ccccc3)Oc3cccnc32)c1 (configuration not stated)	–	–	–	–	·	–
N#Cc1ccc(CN2CCN(C(=O)c3ccc(S(=O)(=O)N4CCCCCC4)cc3)CC2)cc1	–	–	16µM	–	–	–
O=C(Nc1ccc(Cl)c(Cl)c1)Nc1nnc(CSc2ccccc2)s1	?	–	7.3µM	15µM	–	?
CCOC(=O)CC[C@@H]1CC[C@]2(CCCN(C(=O)c3ccccc3)C2)O1	·	–	·	·	·	·
O=C(Nc1cnn(C23CC4CC(CC(C4)C2)C3)c1)c1cnn2c(C(F)(F)F)cc(-c3ccco3)nc12	–	–	–	8.2µM	–	–
COc1ccc(OC)c2[nH]c(=O)c(CCNC(=O)COc3ccccc3)cc12	–	–	–	9.2µM	–	–
O=C1CC(c2cccc([N+](=O)[O-])c2)c2ccc3ccccc3c2N1 (configuration not stated)	–	–	–	13µM	–	–
CN(CC(=O)Nc1ccncc1)S(=O)(=O)c1ccc(Br)cc1	–	–	?	21µM	–	?
CCC(=O)Nc1ccc(S(=O)(=O)N2CCCCC2)cc1OC	–	–	–	–	–	–
COc1ccc(C2=NCC(CSc3nnc(-c4ccc5c(c4)OCO5)o3)S2)cc1 (configuration not stated)	?	–	?	?	–	?
Cc1ccc(NS(=O)(=O)c2ccc3c(c2)CC(C)N3C(=O)C2CCC2)cc1Cl (configuration not stated)	?	–	21µM	–	·	–
O=C(CCc1ccccc1)NNC(=O)c1ccc(Cl)cc1	–	–	–	–	–	–
O=C(Nc1nc(-c2ccc3c(c2)OCCO3)cs1)C1CC(=O)N(c2ccc3c(c2)OCCO3)C1 (configuration not stated)	?	·	?	–	–	–
Cc1onc(-c2ccccc2Cl)c1C(=O)N1CCN(C/C=C/c2ccccc2)CC1	–	–	–	15µM	–	–
COc1ccc(N2CCCC2)c(NC(=O)c2ccc([N+](=O)[O-])o2)c1	?	–	?	?	-86	–
O=C(Nc1ccccc1N1CCCC1)c1ccc([N+](=O)[O-])o1	23µM	–	16µM	?	?	?
O=c1c2cc3cc(Cl)ccc3nc2ncn1CCc1c[nH]c2ccccc12	·	–	·	·	·	·
CCOC(=O)[C@@]12CCCC=C1N(CCc1ccc(Cl)cc1)C(=O)[C@H]2CC(=O)NCC12CC3CC(CC(C3)C1)C2	·	–	·	·	·	·
CCc1ccccc1NC(=O)CN(C)Cc1nc(N)nc(Nc2ccccc2C)n1	–	–	–	3.3µM	–	–
COc1ccccc1NS(=O)(=O)c1ccc(NC(=O)c2ccccn2)cc1	–	–	21µM	–	–	–
COc1ccccc1NC(=O)CSc1nnc(NC(=O)Nc2ccc(C)cc2)s1	·	–	·	·	·	?
CCOc1ccc(NC(=O)CSc2nnc(-c3ccccc3Cl)n2Cc2ccco2)cc1	?	–	·	21µM	–	–
O=C(CCc1nc2ccccc2[nH]1)Nc1ccc(F)cc1	–	–	–	12µM	–	?
COc1ccc(C(=O)COC(=O)c2cc([N+](=O)[O-])ccc2N2CCOCC2)c(OC)c1	–	–	–	?	–	–
O=C(Nc1ccc(OC(F)(F)F)cc1)Nc1cccnc1	–	–	–	–	–	–
O=C(C[N+]12CCCc3cccc(c31)CCC2)c1ccccc1	?	·	·	–	·	·
Cc1nc(N2CCN(c3ccccn3)CC2)c2c(C)c(C(=O)Nc3ccc(F)cc3Cl)sc2n1	?	–	–	?	–	–
COc1ccc(C(=O)Nc2cc(C)nn2-c2nc3ccccc3[nH]2)c(OC)c1	–	–	?	–	–	–
